PubChem BioAssay (NCATS)
Results filed as inconclusive are left out. A call without a number means that no potency is given here. Activity calls are given as the source filed them. Calls come from the whole dose curve; as a rule, active = well fitted activation curve with a large enough effect; inconclusive = small, poorly fitted or top-dose-only effect; inactive = flat fitted curve, though single readings scatter.

experiment: Validation screen for small molecules that induce DNA re-replication in SW480 colon adenocarcinoma cells (AID 504364); settings: DNA re-replication phenotype (high-content imaging); series mostly up to 46.1 µM
From the text: H Molecular Libraries Probe Production Network [MLPCN]
NIH Chemical Genomics Center [NCGC]
Assay Provider: Melvin DePamphilis, NICHD, NIH
Eukaryotic cells normally restrict genome duplication to once per cell division. When this process is aberrant, DNA re-replication occurs when cells reinitiate DNA replication before the first round of replication is complete. DNA re-replication induces the DNA damage response, arrests cell proliferation, and triggers apoptosis. The cell cycle components cyclin A, Cdt-1, Cdc6 and geminin are critical regulators of this process and their misregulation results in DNA re-replication in normal and cancer cells. To identify compounds that induce re-replication in normal cells, an image-based assay was used to measure DNA content of nuclei, as detected by the fluorescent DNA binding dye, Hoechst. Cell nuclei were imaged by a fluorescence scanning plate imager and compounds that induce DNA re-replication were identified by the increase of nuclei with elevated fluorescence intensity.#
For screening, 250 cells in 5 uL/well were dispensed into black clear 1536-well plates (Aurora) using a solenoid-based dispenser. Following transfer of 23 nL compound or DMSO vehicle by a pin tool, the plates were incubated 48 hr at 37 C and 5% CO2. After addition of 1 uL/well Hoescht stain, the plates were incubated 40 min at 37 C, 5% CO2 and total intensity of fluorescent objects (nuclei) were enumerated by an Acumen Explorer Ex3 (TTP LabTech) fluorescence scanning plate imager (405 nm excitation, 500-530 nm emission).
Keywords: NIH Roadmap, MLPCN, MLI, MLSMR, qHTS, NCGC, DNA replication, cancer

SMILES	Potency
CCC1(c2ccccc2)C(=O)NCNC1=O	inactive
CCC1(C)CC(=O)NC1=O (stereo not given)	inactive
COc1ccc2[nH]cc(CCNC(C)=O)c2c1	inactive
Cc1cn([C@H]2C=C[C@@H](CO)O2)c(=O)[nH]c1=O	inactive
CCCCc1oc2ccccc2c1C(=O)c1cc(I)c(OCCN(CC)CC)c(I)c1	inactive
Cn1c(=O)c2[nH]cnc2n(C)c1=O	inactive
CN1C2CCC1CC(OC(=O)C(CO)c1ccccc1)C2 (stereo not given)	inactive
NCCS(=O)(=O)O	inactive
CC[N+](CC)(CC)CCOc1cccc(OCC[N+](CC)(CC)CC)c1OCC[N+](CC)(CC)CC	inactive
CCCNCC(O)COc1ccccc1C(=O)CCc1ccccc1 (stereo not given)	inactive
CC(CCc1ccc(O)cc1)NCCc1ccc(O)c(O)c1 (stereo not given)	inactive
O=C1c2c(O)ccc(O)c2C(=O)c2c(NCCNCCO)ccc(NCCNCCO)c21	inactive
COc1ccccc1N1CCN(CC(O)COc2cccc3ccccc23)CC1 (stereo not given)	inactive
C[C@](N)(Cc1ccc(O)c(O)c1)C(=O)O	inactive
O=C1N(c2ccccc2)c2ccccc2C1(Cc1ccncc1)Cc1ccncc1	inactive
CC(COc1ccccc1)N(CCCl)Cc1ccccc1 (stereo not given)	inactive
COc1nc(C)nc(Cl)c1NC1=NCCN1	inactive
NCCc1cnc[nH]1	inactive
O=c1[nH]cc(F)c(=O)[nH]1	inactive
Cc1cc(C(C)(C)C)cc(C)c1CC1=NCCN1	inactive

SMILES	Potency
Cn1ccc2cc3c(cc21)CCN3C(=O)Nc1cccnc1	inactive
CC12CC3CC(C)(C1)CC(N)(C3)C2	inactive
CC(C)Cc1ccc(C(C)C(=O)O)cc1 (stereo not given)	inactive
Cc1cnc(C(=O)NCCc2ccc(S(=O)(=O)NC(=O)NC3CCCCC3)cc2)cn1	inactive
CN(C)CCOC(c1ccccc1)c1ccccc1	inactive
NC(=O)OCC(COC(N)=O)c1ccccc1	inactive
Nc1ccn([C@H]2CC[C@@H](CO)O2)c(=O)n1	inactive
CCc1cccc2c3c([nH]c12)C(CC)(CC(=O)O)OCC3 (stereo not given)	inactive
COc1ccc2c(c1)c(CC(=O)O)c(C)n2C(=O)c1ccc(Cl)cc1	inactive
COc1cc2nc(N3CCN(C(=O)C4COc5ccccc5O4)CC3)nc(N)c2cc1OC (stereo not given)	inactive
Cn1c(=O)c2c(ncn2C)n(C)c1=O	inactive
Fc1ccc([C@@H]2CCNC[C@H]2COc2ccc3c(c2)OCO3)cc1	inactive
Cn1cnc2c1c(=O)[nH]c(=O)n2C	inactive
NC12CC3CC(CC(C3)C1)C2	inactive
OCCN1CCN(CCCN2c3ccccc3Sc3ccc(C(F)(F)F)cc32)CC1	inactive
Nc1nnc(-c2cccc(Cl)c2Cl)c(N)n1	inactive
Nc1c2c(nc3ccccc13)CCCC2	inactive
CN1C(C(=O)Nc2ccccn2)=C(O)c2ccccc2S1(=O)=O	inactive
COc1ccccc1OCC(O)CN1CCN(CC(=O)Nc2c(C)cccc2C)CC1 (stereo not given)	inactive
O=C(C1CCCCC1)N1CC(=O)N2CCc3ccccc3C2C1 (stereo not given)	inactive
